According to article PMC7862700, “An all-to-all approach to the identification of sequence-specific readers for epigenetic DNA modifications on cytosine”:

What was measured:
Test in all cases: DAPPL (digital affinity profiling via proximity ligation, sequencing); 10 mM Tris-HCl pH 7.5, 50 mM NaCl, 1 mM DTT, 4% glycerol, room temperature, 30 min; GST-TFs on glutathione beads, 16-mer random dsDNA library, 0.1% formaldehyde crosslink after washing; high values mean tight binding
[1] = target: T1, FLI1 (Homo sapiens, UniProt Q01543 1-452); conditions: protein: recombinant; tags: N-terminal GST; dsDNA, one strand shown
T1 sequence: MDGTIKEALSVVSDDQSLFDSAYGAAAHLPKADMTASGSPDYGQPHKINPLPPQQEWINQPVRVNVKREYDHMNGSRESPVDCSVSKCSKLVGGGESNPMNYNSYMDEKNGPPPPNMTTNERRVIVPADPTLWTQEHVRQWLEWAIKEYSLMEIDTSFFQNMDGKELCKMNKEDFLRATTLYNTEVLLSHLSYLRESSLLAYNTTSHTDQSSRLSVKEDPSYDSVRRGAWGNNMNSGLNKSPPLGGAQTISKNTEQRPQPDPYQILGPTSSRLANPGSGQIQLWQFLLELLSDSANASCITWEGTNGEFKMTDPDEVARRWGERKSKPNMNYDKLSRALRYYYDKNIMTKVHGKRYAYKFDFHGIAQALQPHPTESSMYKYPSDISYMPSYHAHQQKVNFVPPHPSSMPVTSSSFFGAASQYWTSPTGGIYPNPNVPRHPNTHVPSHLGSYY
Summary of the method: (§1)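 The binding signal reported is, for every hexamer, its read frequency for a factor over its read frequency for the tag-only sample. Reads came from pools of yeast-expressed, GST-fused human transcription factors on glutathione beads, barcoded with DNA and mixed with that sample, which were incubated with 200 nmole of a random double-stranded 16-mer DNA library in Tris/NaCl/DTT/glycerol buffer at room temperature for 30 min. After washing, the pools were crosslinked with 0.1% formaldehyde, proximity-ligated with BsaI/T4 ligase for 1 h at 37 °C, PCR-amplified and sequenced on an Illumina NextSeq500.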

[2] = target: T2, ELK1 (Homo sapiens, UniProt P19419 1-428); conditions: protein: recombinant; tags: N-terminal GST; dsDNA, one strand shown
T2 sequence: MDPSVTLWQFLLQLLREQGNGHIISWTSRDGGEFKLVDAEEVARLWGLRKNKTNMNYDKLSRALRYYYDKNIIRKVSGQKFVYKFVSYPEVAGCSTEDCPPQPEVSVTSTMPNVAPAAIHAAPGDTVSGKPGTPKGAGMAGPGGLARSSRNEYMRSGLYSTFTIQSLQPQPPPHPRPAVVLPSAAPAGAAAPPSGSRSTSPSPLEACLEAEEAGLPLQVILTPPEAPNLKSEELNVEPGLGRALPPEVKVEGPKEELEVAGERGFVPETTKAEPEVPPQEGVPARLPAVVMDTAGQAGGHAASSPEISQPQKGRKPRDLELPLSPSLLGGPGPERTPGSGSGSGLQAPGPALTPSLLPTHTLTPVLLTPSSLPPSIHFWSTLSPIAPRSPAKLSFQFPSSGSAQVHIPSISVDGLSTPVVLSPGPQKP
Summary of the method: as §1

[3] = target: T3, GABPA (Homo sapiens, UniProt Q06546 1-454); conditions: protein: recombinant; tags: N-terminal GST; dsDNA, one strand shown
T3 sequence: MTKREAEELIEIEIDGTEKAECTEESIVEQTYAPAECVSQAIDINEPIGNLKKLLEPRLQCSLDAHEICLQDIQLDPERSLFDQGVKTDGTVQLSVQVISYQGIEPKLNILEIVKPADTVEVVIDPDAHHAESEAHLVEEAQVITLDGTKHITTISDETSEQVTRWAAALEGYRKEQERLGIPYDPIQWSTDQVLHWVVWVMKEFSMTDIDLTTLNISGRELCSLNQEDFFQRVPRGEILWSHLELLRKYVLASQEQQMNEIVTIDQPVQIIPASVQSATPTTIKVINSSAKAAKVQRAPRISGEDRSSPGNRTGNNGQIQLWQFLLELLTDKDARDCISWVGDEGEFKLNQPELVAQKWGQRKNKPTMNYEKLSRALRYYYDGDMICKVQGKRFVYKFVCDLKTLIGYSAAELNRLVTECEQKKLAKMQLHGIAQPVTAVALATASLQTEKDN
Summary of the method: as §1

[4] = target: T4, ERG (Homo sapiens, UniProt P11308 1-479); conditions: protein: recombinant; tags: N-terminal GST; dsDNA, one strand shown
T4 sequence: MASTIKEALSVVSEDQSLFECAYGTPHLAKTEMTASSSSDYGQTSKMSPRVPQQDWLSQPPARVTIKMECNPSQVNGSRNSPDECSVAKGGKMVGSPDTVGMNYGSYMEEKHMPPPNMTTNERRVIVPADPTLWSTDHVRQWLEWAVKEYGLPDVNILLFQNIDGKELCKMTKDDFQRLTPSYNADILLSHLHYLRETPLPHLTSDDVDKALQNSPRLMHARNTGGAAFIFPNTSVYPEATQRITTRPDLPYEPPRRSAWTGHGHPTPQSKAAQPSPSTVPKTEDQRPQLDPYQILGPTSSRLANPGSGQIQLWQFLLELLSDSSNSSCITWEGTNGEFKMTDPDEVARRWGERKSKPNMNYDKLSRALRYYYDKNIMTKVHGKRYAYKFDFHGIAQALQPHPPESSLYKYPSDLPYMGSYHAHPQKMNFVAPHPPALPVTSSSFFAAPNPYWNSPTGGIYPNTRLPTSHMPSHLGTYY
Summary of the method: as §1

[5] = target: ELF1 (Homo sapiens, UniProt P32519 1-619); conditions: protein: recombinant; tags: N-terminal GST; dsDNA, one strand shown
Summary of the method: as §1

[6] = target: T5, EHF (Homo sapiens, UniProt Q9NZC4 1-300); conditions: protein: recombinant; tags: N-terminal GST; dsDNA, one strand shown
T5 sequence: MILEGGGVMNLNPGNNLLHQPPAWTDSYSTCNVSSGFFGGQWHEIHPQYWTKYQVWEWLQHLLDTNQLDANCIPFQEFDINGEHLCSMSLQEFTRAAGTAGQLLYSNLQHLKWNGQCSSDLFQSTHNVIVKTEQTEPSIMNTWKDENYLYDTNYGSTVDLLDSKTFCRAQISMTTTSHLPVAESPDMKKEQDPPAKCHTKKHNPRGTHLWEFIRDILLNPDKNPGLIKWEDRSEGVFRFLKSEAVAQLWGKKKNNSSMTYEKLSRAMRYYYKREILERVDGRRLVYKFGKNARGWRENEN
Summary of the method: as §1

[7] = target: SPI1 (Homo sapiens, UniProt P17947 1-270); conditions: protein: recombinant; tags: N-terminal GST; dsDNA, one strand shown
Summary of the method: as §1

[8] = target: SPIB (Homo sapiens, UniProt Q01892 1-262); conditions: protein: recombinant; tags: N-terminal GST; dsDNA, one strand shown
Summary of the method: as §1

[9] = target: T6, ELK3 (Homo sapiens, UniProt P41970 1-407); conditions: protein: recombinant; tags: N-terminal GST; dsDNA, one strand shown
T6 sequence: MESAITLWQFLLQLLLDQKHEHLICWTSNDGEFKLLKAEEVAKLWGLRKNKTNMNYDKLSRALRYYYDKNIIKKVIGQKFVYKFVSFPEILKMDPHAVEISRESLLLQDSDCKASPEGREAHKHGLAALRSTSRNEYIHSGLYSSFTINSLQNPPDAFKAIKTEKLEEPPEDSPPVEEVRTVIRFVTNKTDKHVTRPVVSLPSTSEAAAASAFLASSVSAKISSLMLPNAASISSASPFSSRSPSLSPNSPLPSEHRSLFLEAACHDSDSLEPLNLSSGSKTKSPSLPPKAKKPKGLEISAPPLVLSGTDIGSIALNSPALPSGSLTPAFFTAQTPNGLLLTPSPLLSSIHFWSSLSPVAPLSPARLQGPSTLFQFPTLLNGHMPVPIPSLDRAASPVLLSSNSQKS
Summary of the method: as §1

[10] = target: T7, FEV (Homo sapiens, UniProt Q99581 1-238); conditions: protein: recombinant; tags: N-terminal GST; dsDNA, one strand shown
T7 sequence: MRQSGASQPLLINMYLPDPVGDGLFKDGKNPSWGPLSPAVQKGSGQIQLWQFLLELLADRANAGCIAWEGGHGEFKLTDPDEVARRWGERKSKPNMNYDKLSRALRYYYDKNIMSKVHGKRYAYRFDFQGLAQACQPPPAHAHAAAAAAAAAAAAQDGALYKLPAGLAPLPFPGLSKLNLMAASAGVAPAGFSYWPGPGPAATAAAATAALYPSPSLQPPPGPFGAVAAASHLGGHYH
Summary of the method: as §1

[11] = target: ETV5 (Homo sapiens, UniProt P41161 1-510); conditions: protein: recombinant; tags: N-terminal GST; dsDNA, one strand shown
Summary of the method: as §1

[12] = target: HSF1 (Homo sapiens, UniProt Q00613 1-529); conditions: protein: recombinant; tags: N-terminal GST; chain copies: 3; dsDNA, one strand shown
Summary of the method: as §1

[13] = target: T8, SPIC (Homo sapiens, UniProt Q8N5J4 1-248); conditions: protein: recombinant; tags: N-terminal GST; dsDNA, one strand shown
T8 sequence: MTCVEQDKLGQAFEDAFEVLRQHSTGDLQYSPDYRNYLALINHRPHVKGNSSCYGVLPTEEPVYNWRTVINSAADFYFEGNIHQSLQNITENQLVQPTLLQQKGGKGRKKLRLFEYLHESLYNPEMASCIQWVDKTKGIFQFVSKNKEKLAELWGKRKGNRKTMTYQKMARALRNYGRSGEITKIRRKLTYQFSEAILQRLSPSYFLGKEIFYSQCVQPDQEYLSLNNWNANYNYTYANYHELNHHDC
Summary of the method: as §1

[14] = target: ELF4 (Homo sapiens, UniProt Q99607 1-663); conditions: protein: recombinant; tags: N-terminal GST; dsDNA, one strand shown
Summary of the method: as §1

[15] = target: T9, ELK4 (Homo sapiens, UniProt P28324-2 1-405); conditions: protein: recombinant; tags: N-terminal GST; dsDNA, one strand shown
T9 sequence: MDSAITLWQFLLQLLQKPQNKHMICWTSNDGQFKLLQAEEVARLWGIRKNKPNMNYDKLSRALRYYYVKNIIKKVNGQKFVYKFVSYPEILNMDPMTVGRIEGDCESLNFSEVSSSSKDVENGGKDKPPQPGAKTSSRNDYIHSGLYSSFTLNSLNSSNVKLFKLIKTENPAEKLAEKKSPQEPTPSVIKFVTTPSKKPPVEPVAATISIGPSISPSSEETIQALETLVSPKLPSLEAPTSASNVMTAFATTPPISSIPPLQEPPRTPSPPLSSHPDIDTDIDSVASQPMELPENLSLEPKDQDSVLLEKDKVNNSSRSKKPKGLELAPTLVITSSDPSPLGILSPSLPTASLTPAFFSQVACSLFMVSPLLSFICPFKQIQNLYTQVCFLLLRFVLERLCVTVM
Summary of the method: as §1

[16] = target: T10, ETV2 (Homo sapiens, UniProt O00321 1-342); conditions: protein: recombinant; tags: N-terminal GST; dsDNA, one strand shown
T10 sequence: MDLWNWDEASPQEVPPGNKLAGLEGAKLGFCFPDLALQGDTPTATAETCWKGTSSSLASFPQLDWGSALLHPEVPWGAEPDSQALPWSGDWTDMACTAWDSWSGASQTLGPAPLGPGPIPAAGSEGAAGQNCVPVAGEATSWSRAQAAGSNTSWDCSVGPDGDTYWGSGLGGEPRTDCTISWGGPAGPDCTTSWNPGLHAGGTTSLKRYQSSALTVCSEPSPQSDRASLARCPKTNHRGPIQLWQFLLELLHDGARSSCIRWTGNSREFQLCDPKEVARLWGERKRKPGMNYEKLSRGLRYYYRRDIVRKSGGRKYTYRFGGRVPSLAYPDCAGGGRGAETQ
Summary of the method: as §1

[17] = target: T11, ELF3 (Homo sapiens, UniProt P78545 1-371); conditions: protein: recombinant; tags: N-terminal GST; dsDNA, one strand shown
T11 sequence: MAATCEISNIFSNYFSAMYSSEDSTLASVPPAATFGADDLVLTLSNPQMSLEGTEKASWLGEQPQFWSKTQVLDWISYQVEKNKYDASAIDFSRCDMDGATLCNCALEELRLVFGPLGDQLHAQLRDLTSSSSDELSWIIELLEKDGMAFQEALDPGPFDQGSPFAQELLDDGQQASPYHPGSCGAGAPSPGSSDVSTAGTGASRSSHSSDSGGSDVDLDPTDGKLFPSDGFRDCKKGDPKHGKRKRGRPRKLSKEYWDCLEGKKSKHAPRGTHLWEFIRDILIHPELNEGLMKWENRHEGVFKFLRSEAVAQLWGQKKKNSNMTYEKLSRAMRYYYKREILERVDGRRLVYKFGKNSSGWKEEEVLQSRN
Summary of the method: as §1

[18] = target: CRX (Homo sapiens, UniProt O43186 1-299); conditions: protein: recombinant; tags: N-terminal GST; dsDNA, one strand shown
Summary of the method: as §1

[19] = target: ETV1 (Homo sapiens, UniProt P50549 1-477); conditions: protein: recombinant; tags: N-terminal GST; dsDNA, one strand shown
Summary of the method: as §1

Sequence of HSF1 (Q00613 whole entry): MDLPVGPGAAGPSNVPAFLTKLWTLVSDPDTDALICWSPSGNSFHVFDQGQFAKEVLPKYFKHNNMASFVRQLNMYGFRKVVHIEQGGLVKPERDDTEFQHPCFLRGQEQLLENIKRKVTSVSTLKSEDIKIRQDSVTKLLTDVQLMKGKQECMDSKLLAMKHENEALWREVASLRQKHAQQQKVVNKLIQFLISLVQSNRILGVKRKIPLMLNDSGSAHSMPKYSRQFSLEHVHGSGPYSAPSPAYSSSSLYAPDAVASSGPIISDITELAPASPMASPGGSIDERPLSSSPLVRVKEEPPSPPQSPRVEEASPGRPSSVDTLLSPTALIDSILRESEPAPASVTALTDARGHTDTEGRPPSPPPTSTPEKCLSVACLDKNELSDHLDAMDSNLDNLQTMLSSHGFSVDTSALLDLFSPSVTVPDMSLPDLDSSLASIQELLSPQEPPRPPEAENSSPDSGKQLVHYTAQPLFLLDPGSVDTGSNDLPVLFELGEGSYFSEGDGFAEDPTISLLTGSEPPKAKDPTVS
Sequence of ELF4 (Q99607 whole entry): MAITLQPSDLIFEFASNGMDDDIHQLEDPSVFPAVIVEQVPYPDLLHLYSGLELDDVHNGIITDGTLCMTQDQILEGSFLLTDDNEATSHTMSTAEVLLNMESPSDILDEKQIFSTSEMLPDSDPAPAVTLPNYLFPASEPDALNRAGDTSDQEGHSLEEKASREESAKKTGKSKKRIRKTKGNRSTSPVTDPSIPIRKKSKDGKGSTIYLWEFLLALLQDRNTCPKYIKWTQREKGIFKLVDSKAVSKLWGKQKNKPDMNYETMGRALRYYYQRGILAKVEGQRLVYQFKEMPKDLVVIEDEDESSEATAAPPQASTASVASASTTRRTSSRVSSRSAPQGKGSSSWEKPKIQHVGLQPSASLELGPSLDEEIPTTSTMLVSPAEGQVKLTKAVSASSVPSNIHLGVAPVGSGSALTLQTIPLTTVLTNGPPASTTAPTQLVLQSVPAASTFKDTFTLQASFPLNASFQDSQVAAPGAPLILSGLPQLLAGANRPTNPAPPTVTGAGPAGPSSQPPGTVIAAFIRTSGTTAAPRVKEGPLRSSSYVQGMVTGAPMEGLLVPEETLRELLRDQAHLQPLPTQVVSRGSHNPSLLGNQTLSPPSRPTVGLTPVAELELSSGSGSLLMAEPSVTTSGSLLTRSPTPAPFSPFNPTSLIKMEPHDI
Sequence of SPIB (Q01892 whole entry): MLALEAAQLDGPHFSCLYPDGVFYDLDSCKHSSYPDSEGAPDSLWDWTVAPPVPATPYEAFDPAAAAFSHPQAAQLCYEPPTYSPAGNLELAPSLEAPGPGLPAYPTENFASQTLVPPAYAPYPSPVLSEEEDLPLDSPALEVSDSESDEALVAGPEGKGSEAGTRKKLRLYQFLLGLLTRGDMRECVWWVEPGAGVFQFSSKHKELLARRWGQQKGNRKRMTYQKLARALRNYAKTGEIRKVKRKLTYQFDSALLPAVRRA
Sequence of CRX (O43186 whole entry): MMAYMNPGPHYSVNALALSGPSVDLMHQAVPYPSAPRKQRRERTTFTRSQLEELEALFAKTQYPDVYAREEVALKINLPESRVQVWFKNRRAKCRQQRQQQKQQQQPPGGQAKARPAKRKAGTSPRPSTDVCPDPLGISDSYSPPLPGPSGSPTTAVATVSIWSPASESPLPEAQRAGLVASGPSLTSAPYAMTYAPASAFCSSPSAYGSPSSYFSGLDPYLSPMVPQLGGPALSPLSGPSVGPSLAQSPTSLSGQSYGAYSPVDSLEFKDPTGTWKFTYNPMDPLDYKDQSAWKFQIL
Sequence of ELF1 (P32519 whole entry): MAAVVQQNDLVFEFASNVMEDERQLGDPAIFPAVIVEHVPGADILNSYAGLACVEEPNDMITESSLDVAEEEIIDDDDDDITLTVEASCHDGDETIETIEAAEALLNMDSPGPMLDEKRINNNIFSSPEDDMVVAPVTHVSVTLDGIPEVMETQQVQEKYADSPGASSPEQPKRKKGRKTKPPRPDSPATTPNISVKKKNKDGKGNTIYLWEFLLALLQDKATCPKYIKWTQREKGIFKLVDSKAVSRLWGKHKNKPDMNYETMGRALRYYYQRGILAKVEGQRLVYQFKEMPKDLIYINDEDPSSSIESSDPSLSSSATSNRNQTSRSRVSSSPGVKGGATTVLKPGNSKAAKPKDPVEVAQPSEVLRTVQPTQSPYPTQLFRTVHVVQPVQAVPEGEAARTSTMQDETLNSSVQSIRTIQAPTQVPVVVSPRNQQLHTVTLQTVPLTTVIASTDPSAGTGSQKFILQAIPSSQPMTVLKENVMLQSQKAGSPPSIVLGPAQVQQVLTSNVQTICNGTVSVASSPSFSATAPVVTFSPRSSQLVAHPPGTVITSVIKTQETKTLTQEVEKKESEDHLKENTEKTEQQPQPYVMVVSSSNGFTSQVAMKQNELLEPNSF
Sequence of ETV5 (P41161 whole entry): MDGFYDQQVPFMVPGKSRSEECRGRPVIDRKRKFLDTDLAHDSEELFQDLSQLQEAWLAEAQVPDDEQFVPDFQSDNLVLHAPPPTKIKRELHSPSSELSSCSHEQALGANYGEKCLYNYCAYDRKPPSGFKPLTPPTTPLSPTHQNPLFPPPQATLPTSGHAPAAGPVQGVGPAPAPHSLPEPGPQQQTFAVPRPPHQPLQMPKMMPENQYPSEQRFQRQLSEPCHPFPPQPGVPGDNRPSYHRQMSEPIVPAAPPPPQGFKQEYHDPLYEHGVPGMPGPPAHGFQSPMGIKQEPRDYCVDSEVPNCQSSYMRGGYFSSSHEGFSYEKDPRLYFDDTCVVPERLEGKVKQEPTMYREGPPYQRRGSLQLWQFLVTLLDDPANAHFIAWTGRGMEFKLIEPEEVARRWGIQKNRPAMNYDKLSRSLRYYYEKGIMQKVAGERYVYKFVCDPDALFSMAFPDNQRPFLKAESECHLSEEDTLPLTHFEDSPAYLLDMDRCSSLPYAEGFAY
Sequence of ETV1 (P50549 whole entry): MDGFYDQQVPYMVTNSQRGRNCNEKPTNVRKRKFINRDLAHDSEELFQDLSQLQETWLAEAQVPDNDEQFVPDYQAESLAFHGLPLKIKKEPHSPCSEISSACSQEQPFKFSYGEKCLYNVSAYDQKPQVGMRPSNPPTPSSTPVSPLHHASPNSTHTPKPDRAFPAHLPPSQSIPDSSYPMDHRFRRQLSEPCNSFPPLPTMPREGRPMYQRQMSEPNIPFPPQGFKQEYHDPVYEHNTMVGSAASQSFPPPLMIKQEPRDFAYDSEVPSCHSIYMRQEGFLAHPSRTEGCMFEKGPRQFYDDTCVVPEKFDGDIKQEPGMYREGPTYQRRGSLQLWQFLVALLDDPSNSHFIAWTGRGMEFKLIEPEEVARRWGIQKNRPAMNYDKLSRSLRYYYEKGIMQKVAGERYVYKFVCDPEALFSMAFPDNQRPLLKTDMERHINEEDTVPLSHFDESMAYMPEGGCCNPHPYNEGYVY

## CTTTTT
[1]
  binding signal: 1.22 fold enrichment (6-mer frequency, TF over GST control)
[2]
  binding signal: 1.16 fold enrichment (6-mer frequency, TF over GST control)
[3]
  binding signal: 1.32 fold enrichment (6-mer frequency, TF over GST control)
[4]
  binding signal: 1.25 fold enrichment (6-mer frequency, TF over GST control)
[5]
  binding signal: 1.31 fold enrichment (6-mer frequency, TF over GST control)
[6]
  binding signal: 1.17 fold enrichment (6-mer frequency, TF over GST control)
[7]
  binding signal: 1.88 fold enrichment (6-mer frequency, TF over GST control)
[8]
  binding signal: 1.41 fold enrichment (6-mer frequency, TF over GST control)
[9]
  binding signal: 1.37 fold enrichment (6-mer frequency, TF over GST control)
[10]
  binding signal: 1.35 fold enrichment (6-mer frequency, TF over GST control)
[11]
  binding signal: 1.28 fold enrichment (6-mer frequency, TF over GST control)
[12]
  binding signal: 1.23 fold enrichment (6-mer frequency, TF over GST control)
[13]
  binding signal: 1.34 fold enrichment (6-mer frequency, TF over GST control)
[14]
  binding signal: 1.43 fold enrichment (6-mer frequency, TF over GST control)
[15]
  binding signal: 1.24 fold enrichment (6-mer frequency, TF over GST control)
[16]
  binding signal: 1.28 fold enrichment (6-mer frequency, TF over GST control)
[17]
  binding signal: 1.58 fold enrichment (6-mer frequency, TF over GST control)
[18]
  binding signal: 1.25 fold enrichment (6-mer frequency, TF over GST control)
[19]
  binding signal: 1.32 fold enrichment (6-mer frequency, TF over GST control)
